This is part of a sample that, as a whole, favours compounds with a hit. Of some 83,000 tested, about 20% had one in any assay.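 Percent growth is the endpoint: 0 to 100 indicates growth inhibition (40 means 60% inhibition), 0 means no net growth, and negative values indicate cell death.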 A number with no mark means an inactive call. Activity calls are given as the source filed them. How the source made its calls: active means growth percent below 10; inactive means the rest.
Assays:
Assay in all cases: NCI-60 one-dose screen, 48 h (100 = growth as untreated, 0 = no growth, -100 = all killed)
Conditions in all cases: 10 µM unless noted
[1] = system: DU-145 prostate
[2] = system: K-562 leukemia
[3] = system: MALME-3M melanoma
[4] = system: MDA-MB-231 breast
[5] = system: RXF 393 renal
[6] = system: SF-268 CNS
[7] = system: SF-295 CNS
[8] = system: SF-539 CNS
[9] = system: UACC-257 melanoma
[10] = system: M14 melanoma
[11] = system: HCT-15 colon
[12] = system: HT29 colon
[13] = system: SNB-75 CNS
[14] = system: SNB-19 CNS
[15] = system: PC-3 prostate
[16] = system: SK-MEL-5 melanoma
[17] = system: UACC-62 melanoma
[18] = system: LOX IMVI melanoma
[19] = system: SK-MEL-28 melanoma
[20] = system: U251 CNS

Structure (SMILES)	growth [1]	growth [2] [%]	growth [3]	growth [4]	growth [5]	growth [6]	growth [7]	growth [8]	growth [9]	growth [10]	growth [11]	growth [12]	growth [13] [%]	growth [14]	growth [15]	growth [16]	growth [17]	growth [18]	growth [19]	growth [20] [%]
COC(=O)/C=C1\S/C(=N\NC(=O)c2cc3ccc2/C=C\c2ccc(cc2)/C=C\3)N(c2ccccc2)C1=O	50.9%	27	78.8%	32.5%	5.34% (active)	72.5%	62.6%	-22.5% (active)	69.2%	53.1%	0.337% (active)	-13.1% (active)	45.7	39.9%	-35.9% (active)	69.3%	25.2%	-27.8% (active)	82.5%	–
COc1cc2c(=O)n(CCN(C)C)c3c4cc5c(cc4ccc3c2cc1OC)OCO5	3.59% (active)	12.1	-63.6% (active)	-21.6% (active)	-84.6% (active)	0.0226% (active)	3.79% (active)	-39.9% (active)	-33.4% (active)	-56.7% (active)	-13.3% (active)	0.585% (active)	17.8	6.11% (active)	7.26% (active)	-68.7% (active)	-85.6% (active)	-58.3% (active)	-33.9% (active)	–
CN1C(=O)NC(c2ccc3c(c2)OCO3)C=C1c1ccccc1 (configuration not stated)	94.7%	76.5	88.4%	102%	91.2%	95.6%	98.6%	98.1%	98.5%	96.9%	77.8%	84.2%	80.2	92.5%	–	99%	89.8%	96.5%	106%	72
O=C(Nc1ccccc1C(=O)N/N=C(\c1ccccc1)c1ccccn1)c1ccc(F)cc1	23.5%	12.8	35.6%	36.6%	37.2%	19.2%	20.9%	9.35% (active)	2.87% (active)	-23.3% (active)	32.5%	25.2%	16.2	25.5%	–	-7.66% (active)	1.28% (active)	8.38% (active)	33.7%	17.8
O=C1Nc2cc(-c3ccc(NS(=O)(=O)c4ccccc4)cc3)ccc2/C1=C/c1ccc[nH]1	31.8%	61	85.5%	62.9%	104%	92.1%	98.7%	76.2%	110%	90.1%	62.9%	84.2%	98.5	98.1%	–	91.2%	89.3%	69.3%	108%	97.9
Cc1nc(N)nc(N[C@@H](C)c2nc3cccc(NCc4ccc(C(=O)NO)cc4)c3c(=O)n2-c2ccccc2)n1	86.9%	47.8	37.7%	81%	65%	87.1%	104%	75.9%	58.3%	73.7%	110%	77.3%	69.6	71.3%	88%	77.3%	59.1%	72.8%	70%	–
O=C(N/N=C/c1cc2ccccc2n2nnnc12)Nc1ccccc1	103%	95.1	106%	105%	103%	101%	104%	106%	111%	102%	98.3%	97.2%	103	97.1%	101%	101%	100%	108%	113%	–
CC(C)(C)CC(C)(C)n1nnnc1C(NC12CC3CC(CC(C3)C1)C2)c1ccccc1 (configuration not stated)	96.5%	73.1	99.2%	81.4%	85.9%	83.3%	75.9%	95.7%	89.1%	82.8%	84.5%	79.9%	80.5	90.5%	–	88.9%	69.2%	87.6%	99.6%	89.4
